The source of these data is PubChem BioAssay AID1259416 (Broad Institute, 2018).

Several values for one entry are separate records, joined by “and”; a condition that tells them apart may be missing. Equal entries are not always repeated. The whole screen tested about 69,000 compounds, of which about 2,600 (3.8%) were called active. For the sample, actives were picked, then their nearest neighbours and some compounds at random. Unmarked numbers belong to inactive results. Rule as the data show it: active = activity change below about -70% (passing the limit was not always enough); inconclusive = no clear call, values can overlap the other calls.

A short description of this experiment: inhibitors of Toxoplasma growth in IFN-γ-primed hosts – cell-based, primary screen (AID 1259416).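 Also: host cells are HeLa cells infected with Toxoplasma gondii.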 The following applies: Toxoplasma gondii growth in IFN-gamma-treated host cells; active compounds read low; concentration not given here.
As for `O=C(COC(=O)c1ccc(Cl)nc1)NCc1ccc2c(c1)OCO2`, the activity change, negative = inhibition is 8.52%.

`O=C(Cn1ncc2c(N3CCN(c4ccccn4)CC3)ncnc21)Nc1cc(F)ccc1F`: the activity change, negative = inhibition was -34%.

Turning to `OC(Cn1cnc(-c2ccccc2)c1-c1ccccc1)Cn1c2ccccc2c2ccccc21` (stereo unspecified), the activity change, negative = inhibition was -85.9% (active).

Take `CCCCCCCCCc1ccc(OCCOCCOCCOCCOCCOCCOCCOCCOCCO)cc1`: the activity change, negative = inhibition is -80.7% (active).

As to `CC(C)CN1C(=O)N(C2Cc3ccccc3C2)C(=O)C12CCN(Cc1nc3ccccc3n1C)CC2`, the activity change, negative = inhibition was -8.38%.

`O=C1c2ccc(Nc3ccc(F)cc3F)cc2CCc2ccc(OC[C@H](O)CO)cc21`: the activity change, negative = inhibition was -74% (active).

In the case of `C=Cc1cccc(CN2CCC3(CCCN(C(=O)CCOC)C3)C2)c1` (stereo unspecified), the activity change, negative = inhibition was -2.67%.

Regarding `O=C(CCc1ccco1)N1CCc2onc(-c3ccc(C(F)(F)F)cc3)c2C1`, the activity change, negative = inhibition is 9.55%.

Turning to `CCc1ccc(-n2cc3c(=O)n(C)c(=O)n(C)c3c2)cc1`, the activity change, negative = inhibition was -61.6%.

For the compound `Cc1cc(C(=O)N2CCC3(CC2)CNC(=O)O3)c2ccc(F)cc2n1`, the activity change, negative = inhibition is 0.544%.

Consider `CCSCCN(C(=O)c1nnc2nc(C)cc(C)n12)C1CCCCC1`, for which the activity change, negative = inhibition was -3.21%.

For the compound `N#Cc1ccc(-c2ccc([C@@H]3[C@@H](CO)N4C(=O)CNC[C@H]34)cc2)cc1`, the activity change, negative = inhibition is -24.8%.

As for `Cc1nc(-c2cccnc2)sc1C(=O)N(CCN(C)C)Cc1ccc2c(c1)OCO2`, the activity change, negative = inhibition is -47.1%.

On to `COc1cccc(-n2c(=O)c(C(=O)NC(C)c3ccccc3)c(O)c3cccnc32)c1` (stereo unspecified), for which the activity change, negative = inhibition is -12.7%.

As to `COc1ccccc1CNC(=O)c1c(O)c2cccnc2n(-c2ccccc2)c1=O`, the activity change, negative = inhibition is -37.8%.

For the compound `O=C(Cn1ncc2c(N3CCCC3)ncnc21)NCc1ccccc1`, the activity change, negative = inhibition is 10.5%.

In the case of `CCCc1nc(C)c(CNC(=O)C2CCOC2)s1` (stereo unspecified), the activity change, negative = inhibition was -2.34%.

Consider `Cc1cc(-c2cccc(O)c2)nc(-c2ccccc2O)n1`, for which the activity change, negative = inhibition was -20%.

Regarding `C[C@@H]1CN([C@H](C)CO)C(=O)c2cc(NC(=O)Cc3ccccc3)ccc2O[C@@H](C)CCCCO[C@@H]1CN(C)Cc1ccncc1`, the activity change, negative = inhibition was 31.6%.

Turning to `O=C1c2ccccc2C(=O)C1c1ccccc1`, the activity change, negative = inhibition was -11.2% and 19.1%.

Take `Cc1cnn(Cc2nc(-c3ccc(NC(=O)c4ccsc4)cc3)oc2C)c1`: the activity change, negative = inhibition is -40.9%.

For the compound `CCSc1nc(CC(=O)NCc2nnc3n2CCC3)cs1`, the activity change, negative = inhibition was -48.7%.

As to `O=C(NCc1ccccc1F)c1c(O)c2cccnc2n(-c2cccc(F)c2)c1=O`, the activity change, negative = inhibition is -102% (active).

Turning to `C[C@@H](O)C#Cc1ccc([C@H]2[C@@H](CO)N3CCCCN(CC4CC4)C[C@@H]23)cc1`, the activity change, negative = inhibition was -5.07%.

For `CC(C)CN1CC[C@H]2[C@H](CC1)S(=O)(=O)CCN2C(=O)c1ccccc1`, the activity change, negative = inhibition was 3.93%.

On to `CC(C)NC(=O)N(C)C[C@H]1Oc2c(NS(=O)(=O)c3cccs3)cccc2C(=O)N([C@H](C)CO)C[C@H]1C`, for which the activity change, negative = inhibition was -14.3%.
